29 molecules from the supplement of paper PMC5919970 can be followed below.

The assay relates to TYKNU. As to the kind of experiment: fractional viability relative to vehicle; TYKNU is a high-grade serous ovarian cancer line; higher = less growth inhibition. As to conditions: 72 h. Put shortly:
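Drug treatment lasted 72 h, with cells grown at 37 °C in 5% CO2 in RPMI 1640 supplemented with 10% FBS. Beforehand, TYKNU control cells or their lentiCRISPRv2 knockout derivatives had been seeded at 500 cells per well into drug-stamped 384-well plates carrying a ~2100-compound library at 2 or 10 μM, in duplicate. Viability came from Cell Titer Glo luminescence, with averaged duplicate treatment wells normalised to duplicate control wells in the same plate position.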

Where [1] appears, read: 2uM, genotype: DNM1L knockout (sgDNM1L #1).
[2] abbreviates: 2uM, genotype: sgCTRLA1 (non-targeting control).
Where [3] appears, read: 10uM, genotype: DNM1L knockout (sgDNM1L #1).
[4] abbreviates: 10uM, genotype: sgCTRLA1 (non-targeting control).

Structures can show the parent of a compound that is named as a salt. Whole data set: some 2,000 compounds, median “fractional viability relative to vehicle” near 0.91, cut for the lowest 2% near 0.045. The full list was thinned out, with the lowest values kept by preference.

In the case of `O=C(NNc1nc2cc(F)ccc2n2cccc12)c1cnccn1`, the fractional viability turned out to be 0.358 under setting [1], 0.282 under setting [2], 0.269 under setting [3] and 0.247 under setting [4].

With `Nc1c(CC(=O)O)cccc1C(=O)c1ccc(Br)cc1` [Bromfenac Sodium], the fractional viability reads like this: under setting [1], 0.888; under setting [2], 1.1; under setting [3], 0.801; under setting [4], 1.05.

For `CCN(CC)CCNC(=O)c1c(C)[nH]c(/C=C2\C(=O)Nc3ccc(F)cc32)c1C` [Sunitinib Malate], the fractional viability by setting is: under setting [1], 0.853; under setting [2], 0.819; under setting [3], 0.169; under setting [4], 0.122.

On to `Cc1[nH]c(/C=C2\C(=O)Nc3ccccc32)c(C)c1CCC(=O)O` [TSU-68 (SU6668, Orantinib)], for which the fractional viability runs as follows: under setting [1], 0.962; under setting [2], 1.11; under setting [3], 0.869; under setting [4], 1.02.

On to `CCN(CC)CCNC(=O)c1ccc(N)cc1` [Procainamide HCl], for which the fractional viability came to 0.791 under setting [1], 1 under setting [2], 0.633 under setting [3] and 0.929 under setting [4].

Regarding `CCN(CC)CCNC(=O)c1c(C)[nH]c(/C=C2\C(=O)Nc3ccc(F)cc32)c1C` [Sunitinib], the fractional viability by setting is: under setting [1], 0.544; under setting [2], 0.67; under setting [3], 0.0734; under setting [4], 0.0439.

As for `O=C(c1ccc(F)c(F)c1Nc1ccc(I)cc1F)N1CC(O)([C@@H]2CCCCN2)C1` [Cobimetinib (GDC-0973, RG7420)], the fractional viability is, setting by setting: under setting [1], 0.814; under setting [2], 1.03; under setting [3], 0.942; under setting [4], 0.846.

As for `Nc1ccc2ncnc(NCCc3ccc(Oc4ccccc4)cc3)c2c1`, the fractional viability is, setting by setting: under setting [1], 0.604; under setting [2], 0.444; under setting [3], 0.596; under setting [4], 0.43.

As for `COc1cc(/C=C/C(=O)N2CCC=CC2=O)cc(OC)c1OC` [Piperlongumine], the fractional viability was determined as 0.302 under setting [1], 0.319 under setting [2], 0.0446 under setting [3] and 0.0292 under setting [4].

Consider `COc1ccc(/C=C\c2cc(OC)c(OC)c(OC)c2)cc1O` [Combretastatin A4], for which the fractional viability turned out to be 0.11 under setting [1], 0.122 under setting [2], 0.111 under setting [3] and 0.073 under setting [4].

`COc1cc(/C=C/C(=O)N2CCN(CC(=O)N3CCCC3)CC2)cc(OC)c1OC` [Cinepazide maleate] gave a fractional viability under setting [1] of 1.08, a fractional viability under setting [2] of 0.973, a fractional viability under setting [3] of 1.1 and a fractional viability under setting [4] of 1.02.

In the case of `COc1ccc2cc(OCC3(C(=O)O)CN(C(=O)c4ccc(F)cc4)C3)ccc2c1`, the fractional viability is, setting by setting: under setting [1], 0.822; under setting [2], 1.12; under setting [3], 0.788; under setting [4], 1.11.

For `COCCOc1ccc2c(c1)ncn2-c1ccc2cccc(N3CCC(N)CC3)c2n1`, the fractional viability by setting is: under setting [1], 0.892; under setting [2], 0.893; under setting [3], 0.13; under setting [4], 0.139.

As to `Cc1cc(C)c(CNC(=O)c2cc(-c3ccc(N4CCN(C)CC4)nc3)cc3c2c(C)cn3C(C)C)c(=O)[nH]1`, the fractional viability reads like this: under setting [1], 0.782; under setting [2], 1.03; under setting [3], 0.669; under setting [4], 0.609.

Regarding `O=C(NC1CC1)c1cc(-c2cccs2)on1` [Isoxazole 9 (ISX-9)], the fractional viability under setting [1] amounted to 0.927, the fractional viability under setting [2] stood at 0.844, the fractional viability under setting [3] was 0.795 and the fractional viability under setting [4] was determined as 0.662.

As to `CC(CNC(=O)c1cccnc1)NC(=O)c1cccnc1` (stereo unspecified) [Nicaraven], the fractional viability was determined as 0.754 under setting [1], 1.07 under setting [2], 0.726 under setting [3] and 0.99 under setting [4].

For the molecule `CCCS(=O)(=O)Nc1ccc(F)c(C(=O)c2c[nH]c3ncc(-c4ccc(Cl)cc4)cc23)c1F` [Vemurafenib (PLX4032, RG7204)], the fractional viability under setting [1] is 1.05, the fractional viability under setting [2] was 1.26, the fractional viability under setting [3] was found to be 0.823 and the fractional viability under setting [4] came out at 0.974.

For the molecule `COc1ncc(-c2ccc3nccc(-c4ccnnc4)c3c2)cc1NS(=O)(=O)c1ccc(F)cc1F`, the fractional viability by setting is: under setting [1], 0.446; under setting [2], 0.184; under setting [3], 0.0665; under setting [4], 0.0352.

On to `COC(=O)N[C@H](C(=O)N1CCC[C@H]1c1ncc(-c2ccc(-c3ccc(-c4cnc([C@@H]5CCCN5C(=O)[C@@H](NC(=O)OC)C(C)C)[nH]4)cc3)cc2)[nH]1)C(C)C`, for which the fractional viability reads like this: under setting [1], 1.04; under setting [2], 1; under setting [3], 0.511; under setting [4], 0.654.

With `CS(=O)(=O)CCNCc1ccc(-c2ccc3ncnc(Nc4ccc(OCc5cccc(F)c5)c(Cl)c4)c3c2)o1`, the fractional viability is, setting by setting: under setting [1], 1.08; under setting [2], 1.02; under setting [3], 0.179; under setting [4], 0.303.

Consider `C=CC(=O)Nc1ccc2ncnc(Nc3cccc(Br)c3)c2c1`, for which the fractional viability is 0.927 under setting [1], 0.921 under setting [2], 0.248 under setting [3] and 0.317 under setting [4].

As for `C=CC(=O)Nc1ccc2ncnc(Nc3ccc(OCc4cccc(F)c4)c(Cl)c3)c2c1`, the fractional viability by setting is: under setting [1], 0.704; under setting [2], 0.853; under setting [3], 0.044; under setting [4], 0.0416.

Turning to `COCC(=O)NC/C=C/c1ccc2ncnc(Nc3ccc(Oc4ccc(C)nc4)c(C)c3)c2c1`, the fractional viability runs as follows: under setting [1], 1.07; under setting [2], 1.08; under setting [3], 0.886; under setting [4], 1.06.

Consider `Cc1c(Cn2c(C)nc3c(C(=O)O)cc(N4CCOCC4)cc32)cccc1C(F)(F)F`, for which the fractional viability is 0.754 under setting [1], 0.989 under setting [2], 0.83 under setting [3] and 0.849 under setting [4].

As for `CC[C@@H]([C@H](C)O)n1ncn(-c2ccc(N3CCN(c4ccc(OC[C@@H]5CO[C@@](Cn6cncn6)(c6ccc(F)cc6F)C5)cc4)CC3)cc2)c1=O` [Posaconazole], the fractional viability runs as follows: under setting [1], 0.919; under setting [2], 1.13; under setting [3], 0.868; under setting [4], 1.05.

`C=CC(=O)Nc1ccc(CN2C(=O)N(c3cc(OC)cc(OC)c3)Cc3cnc(Nc4ccc(N5CCN(C)CC5)cc4)nc32)cc1`: the fractional viability was determined as 0.926 under setting [1], 0.803 under setting [2], 0.0593 under setting [3] and 0.0423 under setting [4].

Consider `C=CC(=O)Nc1cccc(Sc2nc(Nc3ccc(N4CCN(C)CC4)cc3)ncc2Cl)c1`, for which the fractional viability reads like this: under setting [1], 0.965; under setting [2], 0.898; under setting [3], 0.0379; under setting [4], 0.0337.

As to `C=CC(=O)Nc1cccc(Nc2nc(Nc3ccc(N4CCN(C(C)=O)CC4)cc3OC)ncc2C(F)(F)F)c1`, the fractional viability is, setting by setting: under setting [1], 0.528; under setting [2], 0.856; under setting [3], 0.24; under setting [4], 0.235.

`C=CC(=O)Nc1cccc(Oc2nc(Nc3ccc(N4CCN(C)CC4)cc3OC)ncc2Cl)c1`: the fractional viability reads like this: under setting [1], 0.754; under setting [2], 0.963; under setting [3], 0.345; under setting [4], 0.492.
